Inhibition (interference) data for six molecules are collected here from PubChem BioAssay AID756 (University of Pittsburgh Molecular Library Screening Center, 2007).

Molecules are shown by their SMILES. This is one part of the list. The source made the active and inactive calls.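 Rule for the calls: active = both duplicate runs show 50% or greater inhibition; inconclusive = only one duplicate run shows over 50% inhibition; inactive = both runs show under 50% inhibition.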

The test is described as follows: compound interference with Plk1 assay readout, artefact control for Plk1 kinase inhibitor project, biochemical, TR-FRET, compound added post-reaction (AID 756).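 Note: 0% = DMSO max control and 100% = H-89 min control inhibited reaction.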 To be noted: at 10 µM, stronger effect = higher value.
For the molecule `COc1ccc(-c2nc(CS(=O)CC(=O)NCc3cccnc3)c(C)o2)cc1OC` (stereo unspecified), the inhibition (interference) is -52.6% (inactive). The same measure for `O=C(Nc1cccc(F)c1)c1ccc(S(=O)(=O)N2CCCC2)cc1`: -44.8% (inactive); for `CC1CN(c2cc(=O)n(Cc3ccc(F)cc3)c(=O)[nH]2)CC(C)O1` (stereo unspecified): -49.5% (inactive); for `Cc1ccnc(N2C(=O)c3ccccc3C2Nc2ccc3c(c2)OCCO3)c1` (stereo unspecified): -50.1% (inactive). The same measure for `CC1CSc2nnc(CCc3ccccc3)n21` (stereo unspecified): -58.9% (inactive); for `C[N+]1(CCNC(=O)/C=N/O)CCCCC1`: -46.6% (inactive).
